The panel holds about 79,000 compounds, 15% with a hit somewhere; the sample as a whole holds those more often. Active and inactive are the calls of the source. Rule as the data show it: active = growth inhibition above about 70%; inactive = the rest.
Test: NCI Yeast Anticancer Drug Screen. Data for the mlh1 rad18 strain (AID 175)
Conditions: S. cerevisiae mlh1 rad18 strain growth inhibition; at 50.0 µM; stronger effect = higher value
Method in brief: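 Read-out is yeast growth inhibition, calculated against vehicle-only controls. The compound was applied to a strain engineered with DNA damage repair alterations.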

SMILES | growth inhibition
CCN(CC)CC[n+]1ccc2c(C)c3[nH]c4ccc(O)cc4c3c(C)c2c1 | 27.8% (inactive)
O=[n+]1c2ccc(Cl)cc2n([O-])c2ccc(Cl)cc21 | 11.7% (inactive)
CCOP(=O)(OCC)C(Cc1ccccc1)N=C(c1ccccc1)c1ccccc1 (centres undefined) | 98.7% (active)
CC[C@@]1(O)C(=O)OCc2c1cc1n(c2=O)Cc2cc3c(N)cccc3nc2-1 | 5.1% (inactive)
COC1C=COC2(C)Oc3c(C)c(O)c4c(c3C2=O)/C(=N/C2CCC(O)OC2C)C=C(NC(=O)/C(C)=C\C(=O)C2CC2C(O)C(C)C(O)C(C)C(OC(C)=O)C1C)C4=O (centres undefined) | 17.9% (inactive)
COc1cc2c(c(OC)c1OC)-c1c(cc3c(c1OC)OCO3)CC(C)C(C)(O)C2OC(=O)c1ccccc1 (centres undefined) | 87.8% (active)
O=c1ssc2ncccc12 | 96.7% (active)
O=C1C2C(C(=O)N1c1ccc(OCc3ccccc3)cc1)C1c3ccccc3C2C2CCCCN21 (centres undefined) | 90.9% (active)
COc1ccc(-c2cn(-c3ccc(I)cc3)c3ncnc(N)c23)cc1 | 14.2% (inactive)
CCOC(=O)C(NC(=O)c1ccccc1)(N1CCN(c2cc3c(cc2F)c(=O)c(C(=O)O)cn3C2CC2)CC1)C(F)(F)F (centres undefined) | -1.95% (inactive)
C/C(=N\O)C1CC2C=C(C#N)C1N(Cc1ccccc1)C2 (centres undefined) | 9% (inactive)
CC/C(=C(\c1ccccc1)c1ccc(OCCN(C)C)cc1)c1ccccc1 | 40.4% (inactive)
COc1ccccc1N=NC(C(=O)c1ccccc1)C(=O)c1ccccc1 | 92.5% (active)
CC(O)C(O)C(O)C(/C=N\Nc1ccccc1)=N/Nc1ccccc1 (centres undefined) | 98.9% (active)

From PubChem BioAssay (NCI)
